Values joined by “and” are separate entries in the source; they are usually repeats but may differ in a detail not shown here. Equal entries are not always repeated. The source holds several records for some structures; these can differ, active in one and inactive in another. Active and inactive are the calls of the source. Rule for the calls: active = hit-call score of the fitted dose curve at least 0.9, where 1 is the maximum; inactive = score below 0.9.
Legend:
[1] = BSK_CASM3C_SRB: Viability Assessment in the BioMAP Diversity Plus: CASM3C Assay (AID 2283050); conditions: primary human coronary artery smooth muscle cells
[2] = read-out: Thrombomodulin, THBD (gene 7056); test: BSK_CASM3C_Thrombomodulin: BioMAP Diversity Plus: CASM3C Assay for Thrombomodulin Biomarker Activity (AID 2283051); conditions: primary human coronary artery smooth muscle cells; actives raise or lower the signal;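 note: thrombomodulin protein level measured by ELISA 24 h after dosing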
[3] = read-out: Tissue Factor, F3 (gene 2152); test: BSK_CASM3C_TissueFactor: BioMAP Diversity Plus: CASM3C Assay for Tissue Factor Biomarker Activity (AID 2283052); conditions: primary human coronary artery smooth muscle cells; actives raise or lower the signal;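 note: cell surface tissue factor protein level read by ELISA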
[4] = read-out: Interferon-gamma inducible Protein 10 (IP10), CXCL10 (gene 3627); test: BSK_hDFCGF_IP10: BioMAP Diversity Plus: hDFCGF Assay for Interferon-gamma inducible Protein 10 (IP10) Biomarker Activity (AID 2283053); conditions: primary human foreskin fibroblasts; actives raise or lower the signal
Outline: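 Chemical-treated human skin fibroblasts (primary) were sampled at 24 h for IP-10 by ELISA. Both increases and decreases relative to DMSO were scored.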

[5] = read-out: Urokinase-type plasminogen activator receptor (uPAR), PLAUR (gene 5329); test: BSK_CASM3C_uPAR: BioMAP Diversity Plus: CASM3C Assay for Urokinase-type plasminogen activator receptor (uPAR) Biomarker Activity (AID 2283054); conditions: primary human coronary artery smooth muscle cells; actives raise or lower the signal;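 note: cell-surface uPAR protein level quantified by ELISA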
[6] = read-out: Vascular cell adhesion molecule 1 (VCAM1), VCAM1 (gene 7412); test: BSK_CASM3C_VCAM1: BioMAP Diversity Plus: CASM3C Assay for Vascular cell adhesion molecule 1 (VCAM1) Biomarker Activity (AID 2283055); conditions: primary human coronary artery smooth muscle cells; actives raise or lower the signal;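 note: VCAM-1 protein level quantified by ELISA on the cells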
[7] = read-out: Collagen III, COL3A1 (gene 1281); test: BSK_hDFCGF_CollagenIII: BioMAP Diversity Plus: hDFCGF Assay for Collagen III Biomarker Activity (AID 2283056); conditions: primary human foreskin fibroblasts; actives raise or lower the signal
Outline: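 Response relative to DMSO, fitted in both directions, reflects ELISA-measured collagen III in human primary skin fibroblasts 24 h after compound addition.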

[8] = read-out: Epidermal growth factor receptor (EGFR), EGFR (gene 1956); test: BSK_hDFCGF_EGFR: BioMAP Diversity Plus: hDFCGF Assay for Epidermal growth factor receptor (EGFR) Biomarker Activity (AID 2283057); conditions: primary human foreskin fibroblasts; actives raise or lower the signal
Outline: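 Cell-based multiplexed assay in primary human foreskin fibroblasts. EGFR is read by ELISA 24 h after treatment and compared with DMSO controls.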

[9] = read-out: Interleukin-8 (IL8), CXCL8 (gene 3576); test: BSK_hDFCGF_IL8: BioMAP Diversity Plus: hDFCGF Assay for Interleukin-8 (IL8) Biomarker Activity (AID 2283058); conditions: primary human foreskin fibroblasts; actives raise or lower the signal
Outline: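 Fibroblast monolayers (human foreskin, hDFCGF) received test chemical for 24 h before ELISA detection of IL-8; either increases or decreases relative to DMSO count as activity.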

[10] = BSK_hDFCGF_Proliferation: Cell Proliferation Assessment in the BioMAP Diversity Plus: hDFCGF Assay (AID 2283059); conditions: primary human foreskin fibroblasts;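 note: curves fitted for both rise and fall of signal versus DMSO baseline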
Outline: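 Total protein read at 560 nm after 0.1% SRB staining of TCA-fixed human skin fibroblasts, […]. Activity is fitted in both directions relative to DMSO as baseline.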

[11] = read-out: Macrophage colony-stimulating factor (MCSF), CSF1 (gene 1435); test: BSK_hDFCGF_MCSF: BioMAP Diversity Plus: hDFCGF Assay for Macrophage colony-stimulating factor (MCSF) Biomarker Activity (AID 2283060); conditions: primary human foreskin fibroblasts; actives raise or lower the signal
Outline: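 fibroblasts (human foreskin, primary), 24 h post-dose; M-CSF by ELISA; bidirectional fit, DMSO = baseline.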

[12] = BSK_hDFCGF_SRB: Viability Assessment in the BioMAP Diversity Plus: hDFCGF Assay (AID 2283061); conditions: primary human foreskin fibroblasts;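 note: cells exposed to compound for 24 h before the read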
Outline: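 SRB-based viability read on primary human skin fibroblasts at 24 h: TCA fixation, 0.1% dye, 560 nm. Gain or loss of signal is fitted against the DMSO negative control.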

[13] = read-out: TIMP metallopeptidase inhibitor 1 (TIMP1), TIMP1 (gene 7076); test: BSK_hDFCGF_TIMP1: BioMAP Diversity Plus: hDFCGF Assay for TIMP metallopeptidase inhibitor 1 (TIMP1) Biomarker Activity (AID 2283062); conditions: primary human foreskin fibroblasts; actives raise or lower the signal
Outline: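 Bidirectional curve fitting against DMSO baseline yielded this endpoint, based on ELISA detection of TIMP-1 in primary human foreskin fibroblasts exposed to compound for 24 h.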

[14] = read-out: Monokine induced gamma interferon (MIG), CXCL9 (gene 4283); test: BSK_hDFCGF_MIG: BioMAP Diversity Plus: hDFCGF Assay for Monokine induced gamma interferon (MIG) Biomarker Activity (AID 2283063); conditions: primary human foreskin fibroblasts; actives raise or lower the signal
Outline: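 Endpoint derived by bidirectional fitting relative to DMSO; MIG quantified via ELISA in primary human foreskin fibroblasts harvested 24 h after dosing.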

[15] = read-out: Matrix Metallopeptidase 1 (MMP1), MMP1 (gene 4312); test: BSK_hDFCGF_MMP1: BioMAP Diversity Plus: hDFCGF Assay for Matrix Metallopeptidase 1 (MMP1) Biomarker Activity (AID 2283064); conditions: primary human foreskin fibroblasts; actives raise or lower the signal
Outline: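 MMP1 levels quantified by ELISA 24 h after dosing human dermal fibroblast cultures, with parallel SRB total-protein staining for overt cytotoxicity. Data fitted in both directions against DMSO baseline.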

[16] = read-out: Vascular cell adhesion molecule 1 (VCAM1), VCAM1 (gene 7412); test: BSK_hDFCGF_VCAM1: BioMAP Diversity Plus: hDFCGF Assay for Vascular cell adhesion molecule 1 (VCAM1) Biomarker Activity (AID 2283065); conditions: primary human foreskin fibroblasts; actives raise or lower the signal;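 for AC50: VCAM-1 protein level quantified by ELISA after 24 h chemical exposure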
Outline: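 Measured after 24 h chemical treatment of primary human skin fibroblasts, VCAM-1 was detected by ELISA and concentration-response analysed in both directions versus DMSO vehicle.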

[17] = read-out: Plasminogen activator inhibitor-1 (PAI1), SERPINE1 (gene 5054); test: BSK_hDFCGF_PAI1: BioMAP Diversity Plus: hDFCGF Assay for Plasminogen activator inhibitor-1 (PAI1) Biomarker Activity (AID 2283066); conditions: primary human foreskin fibroblasts; actives raise or lower the signal
Outline: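 Human skin fibroblast cultures receive chemical for 24 h before PAI-1 is measured by ELISA; signal changes are fitted bidirectionally against DMSO-treated wells.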

[18] = read-out: Intercellular Adhesion Molecule 1 (ICAM1), ICAM1 (gene 3383); test: BSK_KF3CT_ICAM1: BioMAP Diversity Plus: KF3CT Assay for Intercellular Adhesion Molecule 1 (ICAM1) Biomarker Activity (AID 2283067); conditions: primary human keratinocytes with fibroblasts; actives raise or lower the signal
Outline: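 Bidirectional curve fitting against a DMSO baseline was applied to ICAM-1 ELISA signal from primary human skin co-cultures harvested 24 h after treatment, with SRB staining of parallel wells for overt cytotoxicity.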

[19] = read-out: Interferon-gamma inducible Protein 10 (IP10), CXCL10 (gene 3627); test: BSK_KF3CT_IP10: BioMAP Diversity Plus: KF3CT Assay for Interferon-gamma inducible Protein 10 (IP10) Biomarker Activity (AID 2283068); conditions: primary human keratinocytes with fibroblasts; actives raise or lower the signal
Outline: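 Human keratinocyte plus foreskin fibroblast primary co-culture exposed to test chemical for 24 h; IP-10 measured by ELISA. Concentration-response fitted bidirectionally against DMSO control as baseline.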

[20] = BSK_KF3CT_SRB: Viability Assessment in the BioMAP Diversity Plus: KF3CT Assay (AID 2283069); conditions: primary human keratinocytes with fibroblasts;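 note: total protein by sulforhodamine B staining as a cytotoxicity measure; fitted for both signal gain and loss against DMSO baseline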
Outline: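 Cytotoxicity was gauged by SRB staining (0.1% SRB, 10% TCA fixation, 560 nm) of parallel cultures at 24 h. The cells were primary human skin keratinocytes co-cultured with fibroblasts, and activity was fitted in both directions against DMSO.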

Measured: AC50

Cc1ccc(O)c(C)c1
active: [10] 12.4 µM
inactive: all other assays above

CCC(C)c1cc([N+](=O)[O-])cc([N+](=O)[O-])c1O (stereo unspecified)
active: [1] 30.2 µM | [5] 31.3 µM | [10] 3.85 µM | [11] 4.2 µM | [12] 7.45 µM | [17] 12 µM | [19] 3.97 µM
inactive: all other assays above

Cc1ccccc1CO[C@@H]1C[C@@]2(C(C)C)CC[C@]1(C)O2
inactive: all assays above

O=C(O)C(F)(F)C(F)(F)C(F)(F)C(F)(F)C(F)(F)C(F)(F)C(F)(F)C(F)(F)C(F)(F)F
active: [4] 28.5 µM and 29.1 µM and 32.8 µM | [6] 41.3 µM and 30 µM | [7] 29.7 µM and 30 µM | [8] 7.6 µM | [9] 36.9 µM and 57.3 µM and 55.1 µM | [10] 13.5 µM and 16.5 µM and 17.1 µM | [12] 28.5 µM and 48.8 µM and 49 µM | [13] 35 µM and 22.2 µM and 39.3 µM | [14] 33 µM and 36.5 µM and 37.9 µM | [15] 33.3 µM and 26.9 µM and 40.3 µM | [16] 31.2 µM and 17.9 µM and 19.4 µM | [17] 33.1 µM and 38.3 µM and 47 µM | [18] 36.7 µM and 45.8 µM and 54.9 µM | [19] 17.3 µM and 46.9 µM and 40.5 µM | [20] 33.1 µM and 50.3 µM and 50.8 µM
inactive: [1] | [2] | [3] | [5] | [6] | [8]

CCCCCCCCOC(=O)c1ccccc1C(=O)OCCCCCCCC
inactive: all assays above

O=C(N[C@H]1CN2CCC1CC2)c1cc2ccoc2cn1
inactive: all assays above

COc1ccc(O)c(C(C)(C)C)c1
active: [7] 3.97 µM and 8.37 µM
inactive: [1] | [2] | [3] | [4] | [5] | [6] | [7] | [8] | [9] | [10] | [11] | [12] | [13] | [14] | [15] | [16] | [17] | [18] | [19] | [20]

CCCCCCCCCC[N+](C)(C)CCCCCCCCCC
active: [1] 5.43 µM | [3] 1.69 µM | [4] 2.44 µM | [5] 3.56 µM | [6] 5.15 µM | [7] 1.76 µM | [8] 1.22 µM | [9] 3.01 µM | [10] 0.154 µM | [11] 2.04 µM | [12] 1.81 µM | [13] 2 µM | [14] 2.95 µM | [15] 1.97 µM | [16] 3.39 µM | [17] 1.58 µM | [18] 10.7 µM | [19] 6.12 µM | [20] 5.41 µM
inactive: [2]

C=CC(=O)NCNC(=O)C=C
inactive: all assays above

Clc1ccc(Cl)cc1
inactive: all assays above

Oc1ccc(Cl)cc1Cl
inactive: all assays above

Sc1ccccc1
not listed: [11]
inactive: all other assays above

CC(C)(O)C(=O)Nc1ccc([N+](=O)[O-])c(C(F)(F)F)c1
not listed: [11]
inactive: all other assays above

ClC1=C(Cl)[C@]2(Cl)[C@@H]3[C@@H]4C[C@@H]([C@H]5O[C@@H]45)[C@@H]3[C@@]1(Cl)C2(Cl)Cl
active: [10] 8.97 µM
not listed: [11]
inactive: all other assays above

Clc1ccc(C(c2ccccc2Cl)C(Cl)(Cl)Cl)cc1 (stereo unspecified)
inactive: [3] | [8]
active: [1] 22.8 µM | [2] 19.6 µM | [4] 7.73 µM | [5] 25.6 µM | [6] 11.7 µM | [7] 6.51 µM | [9] 10.8 µM | [10] 6.94 µM | [12] 6.8 µM | [13] 9.41 µM | [14] 18.5 µM | [15] 9.47 µM | [16] 6.32 µM | [17] 5.83 µM | [18] 22.8 µM | [19] 10 µM | [20] 21.1 µM

CCSC(=O)N(CC)C1CCCCC1
not listed: [11]
inactive: all other assays above

C[C@]12CCC(=O)C=C1CC[C@@H]1[C@@H]2CC[C@]2(C)C(=O)CC[C@@H]12
active: [10] 13.2 µM
not listed: [11]
inactive: all other assays above

CC#Cc1cc(C)nc(Nc2ccccc2)n1
not listed: [11]
inactive: all other assays above

Cc1cc(O)ccc1Cl
not listed: [11]
inactive: all other assays above

CCCCCCOC(=O)c1ccccc1C(=O)OCCCCCC
active: [2] 17.5 µM | [7] 7.56 µM | [10] 11.2 µM
not listed: [11]
inactive: all other assays above

O=C(O)C(F)(F)C(F)(F)C(F)(F)C(F)(F)C(F)(F)F
not listed: [11]
inactive: all other assays above

Nn1cnnc1
not listed: [11]
inactive: all other assays above

— PubChem BioAssay (EPA / NIEHS)
